As usually defined, the inhibition is the drop in the measured response relative to a control, in per cent.

Our source for the inhibition values is ChEMBL document CHEMBL1961873, “Compounds: GSK PKIS; Assays: Nanosyn kinase panel” (2012).

For experiment [1], the target named is Casein kinase I isoform gamma-2 (Homo sapiens) (UniProt P78368). To be noted: at 1 µM.
Experiment [2] concerns the target Casein kinase I isoform gamma-3 (Homo sapiens) (UniProt Q9Y6M4). As to conditions: at 0.1 µM.
Experiment [3] has the same target. To be noted: at 1 µM.
Experiment [4] addresses Cyclin-dependent kinase 1 (Homo sapiens) (UniProt P06493). To be noted: at 0.1 µM.
The target is the same in experiment [5]. As to conditions: at 1 µM.
Experiment [6] addresses Cyclin-dependent kinase 2 (Homo sapiens) (UniProt P24941). To be noted: at 0.1 µM.
Experiment [7] shares this target. As to conditions: at 1 µM.
Experiment [8] has the same target. To be noted: at 0.1 µM. This is another data set of the same source.
For experiment [9] the target is unchanged. To be noted: at 1 µM. The source holds these as a separate data set.
Experiment [10] addresses T1, CDK3/Cyclin E (Homo sapiens) (UniProt P24864+Q00526). To be noted: at 0.1 µM.
Experiment [11] addresses T1, CDK3/Cyclin E (Homo sapiens). As to conditions: at 1 µM.
The target of experiment [12] is Cyclin-dependent kinase 4 (Homo sapiens) (UniProt P11802). As to conditions: at 0.1 µM.
The target is the same in experiment [13]. As to conditions: at 1 µM.
Experiment [14] has as its target Cyclin-dependent kinase 5 (Homo sapiens) (UniProt Q00535). To be noted: at 0.1 µM.
Experiment [15] has the same target. To be noted: at 1 µM.
Experiment [16] has as its target Cyclin-dependent kinase 6 (Homo sapiens) (UniProt Q00534). As to conditions: at 0.1 µM.
Experiment [17] shares this target. As to conditions: at 1 µM.
For experiment [18], the target named is Dual specificity protein kinase CLK2 (Homo sapiens) (UniProt P49760). To be noted: at 0.1 µM.
Experiment [19] shares this target. As to conditions: at 1 µM.
Experiment [20] concerns the target Dual specificity protein kinase CLK3 (Homo sapiens) (UniProt P49761). As to conditions: at 0.1 µM.

Chain of Cyclin-dependent kinase 1 (Homo sapiens) (P06493 whole entry, looked up): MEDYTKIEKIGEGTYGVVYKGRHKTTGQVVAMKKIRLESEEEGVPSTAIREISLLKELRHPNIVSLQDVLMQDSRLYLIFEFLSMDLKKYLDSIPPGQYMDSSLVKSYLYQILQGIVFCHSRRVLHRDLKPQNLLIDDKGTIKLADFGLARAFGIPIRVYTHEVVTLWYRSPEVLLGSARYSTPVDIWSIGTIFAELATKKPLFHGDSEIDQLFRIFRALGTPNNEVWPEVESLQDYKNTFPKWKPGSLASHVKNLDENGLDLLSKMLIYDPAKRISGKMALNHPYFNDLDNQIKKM
T1 sequence (P24864 whole entry, looked up): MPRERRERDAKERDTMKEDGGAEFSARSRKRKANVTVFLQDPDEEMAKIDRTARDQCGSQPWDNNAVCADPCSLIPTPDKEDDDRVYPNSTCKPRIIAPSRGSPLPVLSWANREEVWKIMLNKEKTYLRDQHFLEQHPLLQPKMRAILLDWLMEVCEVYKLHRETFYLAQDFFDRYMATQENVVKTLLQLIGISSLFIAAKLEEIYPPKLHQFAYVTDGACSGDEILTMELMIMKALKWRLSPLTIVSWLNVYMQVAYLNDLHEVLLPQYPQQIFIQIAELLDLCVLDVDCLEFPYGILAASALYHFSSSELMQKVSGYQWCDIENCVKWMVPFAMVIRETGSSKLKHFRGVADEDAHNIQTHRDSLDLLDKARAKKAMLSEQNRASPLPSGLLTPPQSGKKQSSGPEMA
T1 sequence (Q00526 whole entry, looked up): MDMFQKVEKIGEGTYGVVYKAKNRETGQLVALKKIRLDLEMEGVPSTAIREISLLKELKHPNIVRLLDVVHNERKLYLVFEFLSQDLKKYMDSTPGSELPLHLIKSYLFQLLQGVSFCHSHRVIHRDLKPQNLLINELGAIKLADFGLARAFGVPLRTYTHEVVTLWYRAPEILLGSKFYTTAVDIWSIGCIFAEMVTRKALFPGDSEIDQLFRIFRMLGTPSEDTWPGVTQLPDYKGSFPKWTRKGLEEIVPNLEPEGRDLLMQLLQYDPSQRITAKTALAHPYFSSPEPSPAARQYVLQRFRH
Chain of Dual specificity protein kinase CLK2 (Homo sapiens) (P49760 whole entry, looked up): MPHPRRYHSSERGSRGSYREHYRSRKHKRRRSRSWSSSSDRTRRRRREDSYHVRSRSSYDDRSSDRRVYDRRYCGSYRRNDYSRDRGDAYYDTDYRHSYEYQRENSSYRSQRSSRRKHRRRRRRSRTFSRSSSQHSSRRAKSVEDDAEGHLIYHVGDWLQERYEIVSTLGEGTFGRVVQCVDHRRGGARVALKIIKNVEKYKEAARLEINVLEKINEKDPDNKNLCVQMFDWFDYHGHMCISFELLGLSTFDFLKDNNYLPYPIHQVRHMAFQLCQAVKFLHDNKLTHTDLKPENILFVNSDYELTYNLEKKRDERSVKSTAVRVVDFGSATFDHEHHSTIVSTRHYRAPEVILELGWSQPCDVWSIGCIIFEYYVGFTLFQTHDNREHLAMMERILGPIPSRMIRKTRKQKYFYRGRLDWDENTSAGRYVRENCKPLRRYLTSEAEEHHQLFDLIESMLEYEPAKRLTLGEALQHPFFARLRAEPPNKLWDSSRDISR
Chain of Cyclin-dependent kinase 5 (Homo sapiens) (Q00535 whole entry, looked up): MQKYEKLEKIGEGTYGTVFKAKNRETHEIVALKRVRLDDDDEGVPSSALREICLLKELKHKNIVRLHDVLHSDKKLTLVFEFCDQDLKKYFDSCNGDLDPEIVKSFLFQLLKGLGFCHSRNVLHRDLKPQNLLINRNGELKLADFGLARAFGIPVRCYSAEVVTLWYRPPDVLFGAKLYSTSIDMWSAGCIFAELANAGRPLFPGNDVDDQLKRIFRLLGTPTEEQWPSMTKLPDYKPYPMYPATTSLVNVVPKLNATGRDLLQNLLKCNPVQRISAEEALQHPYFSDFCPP
Chain of Cyclin-dependent kinase 4 (Homo sapiens) (P11802 whole entry): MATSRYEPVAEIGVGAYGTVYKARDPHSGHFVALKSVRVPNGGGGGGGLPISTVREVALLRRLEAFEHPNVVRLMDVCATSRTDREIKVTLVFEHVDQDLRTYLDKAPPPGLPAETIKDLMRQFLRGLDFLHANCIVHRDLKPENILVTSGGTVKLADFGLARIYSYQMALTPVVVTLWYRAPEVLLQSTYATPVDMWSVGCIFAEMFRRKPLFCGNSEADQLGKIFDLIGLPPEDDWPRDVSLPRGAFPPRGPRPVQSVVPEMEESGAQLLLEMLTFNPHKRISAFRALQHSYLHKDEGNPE
Chain of Cyclin-dependent kinase 6 (Homo sapiens) (Q00534 whole entry): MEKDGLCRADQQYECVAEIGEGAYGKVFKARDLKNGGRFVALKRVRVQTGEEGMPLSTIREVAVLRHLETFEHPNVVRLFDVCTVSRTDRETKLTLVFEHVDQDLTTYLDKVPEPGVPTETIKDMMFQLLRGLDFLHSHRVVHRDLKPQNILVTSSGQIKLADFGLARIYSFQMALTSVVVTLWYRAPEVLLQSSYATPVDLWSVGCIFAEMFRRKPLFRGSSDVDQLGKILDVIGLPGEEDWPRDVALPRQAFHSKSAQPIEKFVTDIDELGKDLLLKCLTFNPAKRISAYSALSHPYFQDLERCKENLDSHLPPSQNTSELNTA
Chain of Dual specificity protein kinase CLK3 (Homo sapiens) (P49761 whole entry, looked up): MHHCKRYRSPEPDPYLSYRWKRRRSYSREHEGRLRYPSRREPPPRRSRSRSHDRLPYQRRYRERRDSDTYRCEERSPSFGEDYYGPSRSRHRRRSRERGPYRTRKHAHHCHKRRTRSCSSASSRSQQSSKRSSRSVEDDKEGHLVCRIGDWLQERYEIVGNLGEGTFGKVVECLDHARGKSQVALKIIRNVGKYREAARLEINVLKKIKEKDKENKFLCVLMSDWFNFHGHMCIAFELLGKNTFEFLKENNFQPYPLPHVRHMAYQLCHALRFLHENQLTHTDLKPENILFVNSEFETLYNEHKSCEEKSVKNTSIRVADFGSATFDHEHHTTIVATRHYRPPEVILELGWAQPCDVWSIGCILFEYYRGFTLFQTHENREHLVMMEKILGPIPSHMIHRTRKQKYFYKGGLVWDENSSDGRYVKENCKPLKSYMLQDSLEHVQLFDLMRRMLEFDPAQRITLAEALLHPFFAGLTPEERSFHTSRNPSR
Chain of Casein kinase I isoform gamma-2 (Homo sapiens) (P78368 whole entry, looked up, canonical isoform): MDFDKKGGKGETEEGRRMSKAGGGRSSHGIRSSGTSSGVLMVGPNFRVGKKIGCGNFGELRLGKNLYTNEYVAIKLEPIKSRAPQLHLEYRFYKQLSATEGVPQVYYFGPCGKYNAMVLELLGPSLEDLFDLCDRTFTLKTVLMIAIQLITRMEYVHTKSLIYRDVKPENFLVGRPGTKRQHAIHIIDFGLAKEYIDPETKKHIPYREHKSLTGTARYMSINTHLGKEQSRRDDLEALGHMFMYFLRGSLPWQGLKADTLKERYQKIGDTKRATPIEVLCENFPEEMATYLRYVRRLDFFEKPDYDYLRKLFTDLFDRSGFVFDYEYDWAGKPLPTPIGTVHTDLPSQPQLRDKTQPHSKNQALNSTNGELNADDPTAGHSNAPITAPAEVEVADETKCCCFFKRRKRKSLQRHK
Chain of Casein kinase I isoform gamma-3 (Homo sapiens) (Q9Y6M4 whole entry, looked up, canonical isoform): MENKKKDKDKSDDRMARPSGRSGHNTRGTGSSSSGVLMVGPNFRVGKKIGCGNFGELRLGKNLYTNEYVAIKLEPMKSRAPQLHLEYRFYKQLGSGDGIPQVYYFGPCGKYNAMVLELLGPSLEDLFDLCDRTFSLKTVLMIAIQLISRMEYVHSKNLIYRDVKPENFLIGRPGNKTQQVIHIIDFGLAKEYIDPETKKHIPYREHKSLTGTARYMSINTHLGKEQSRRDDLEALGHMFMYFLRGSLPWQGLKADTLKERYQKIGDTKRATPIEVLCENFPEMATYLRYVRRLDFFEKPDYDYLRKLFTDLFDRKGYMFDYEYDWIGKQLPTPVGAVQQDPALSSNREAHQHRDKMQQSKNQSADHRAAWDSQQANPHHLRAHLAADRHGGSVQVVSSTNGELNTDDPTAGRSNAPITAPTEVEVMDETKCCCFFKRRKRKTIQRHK

With `Nc1nc(-c2cccc(Cl)c2)c(-c2ccc3ncccc3n2)s1`, the inhibition in [1] is 13.7%; in experiment [2], 6.72%; in experiment [3], 24.7%; in experiment [4], 0.61%; in [5], 2.18%; in experiment [6], 1.23%. Besides, the inhibition was 0.95% in experiment [7]; 3.69% in experiment [8]; 4.47% in experiment [9]; 2.24% in [10]; -3.18% in [11]; 1.67% in experiment [12]. Also, the inhibition in experiment [13] was 1.92%; in experiment [14], 0.34%; in experiment [15] it was 0.13%; in experiment [16] it was -7.38%; in experiment [17], -2.65%; in experiment [18] it was 2.6%. Besides, the inhibition in experiment [19] was 9.25%; in experiment [20], 2.15%.

Take `CCn1c(-c2nonc2N)nc2ccccc21`: the inhibition was 2.97% in experiment [1]; 0.54% in experiment [2]; 4.86% in experiment [3]; -0.3% in experiment [4]; 0.59% in experiment [5]; 1.31% in [6]. Also, the inhibition stood at 2.17% in experiment [7]; 1.38% in experiment [8]; 4.31% in experiment [9]; 1.63% in experiment [10]; 1.41% in experiment [11]; 1.45% in [12]. The inhibition in [13] came out at 3.08%; in experiment [14], 0.59%; in experiment [15], 1.17%; in experiment [16], 1.48%; in [17] it was 1.55%; in experiment [18] it was 2.35%. The inhibition was 4.78% in [19] and 1.2% in [20].

With `CC(=O)Nc1cccc(C#Cc2cncnc2Nc2ccc(OCc3cccc(F)c3)c(Cl)c2)c1`, the inhibition in [1] is 2.49%; in experiment [2] it was 2.41%; in experiment [3], 1.12%; in experiment [4], -0.4%; in experiment [5], 0.31%; in experiment [6], 0.72%. Also, the inhibition amounted to 1.81% in [7]; 2% in [8]; 0.87% in experiment [9]; 1.66% in [10]; 0.86% in experiment [11]; 1.84% in experiment [12]. For the same compound, the inhibition is 1.74% in experiment [13]; 0.82% in [14]; 0.21% in [15]; -0.8% in [16]; -0.16% in experiment [17]; 2.3% in experiment [18]. Besides, the inhibition is 1.56% in [19] and -0.12% in [20].

For `COc1ccc(-c2cc3c(N)ncnc3o2)cc1`, the inhibition in experiment [1] was -0.54%; in experiment [2], -0.97%; in [3], 0.61%; in [4], 2.33%; in experiment [5] it was 6.06%; in experiment [6] it was 1.51%. Besides, the inhibition in experiment [7] was 2.69%; in experiment [8], 1.72%; in experiment [9], 5.09%; in experiment [10], 0.47%; in experiment [11], 1.68%; in experiment [12], 0.18%. For the same compound, the inhibition in experiment [13] is 3.35%; in [14], 1.53%; in [15] it was 5.3%; in experiment [16], -1.4%; in experiment [17] it was 2.82%; in experiment [18], 0.46%. Besides, the inhibition was found to be 2.78% in experiment [19] and 0.59% in experiment [20].

As for `COC(=O)Nc1nc2ccc(S(=O)(=O)c3ccc(NC(=O)Nc4cc(C(F)(F)F)ccc4F)cc3)cc2[nH]1`, the inhibition came out at 2.81% in [1]; 2.17% in experiment [2]; 2.25% in experiment [3]; 0.69% in [4]; 2.29% in experiment [5]; 1.37% in [6]. For the same compound, the inhibition in experiment [7] is 4.57%; in [8] it was 3.44%; in [9] it was 3.85%; in experiment [10], 3.5%; in experiment [11], -2.43%; in experiment [12], 2.72%. The inhibition in experiment [13] was 4.04%; in experiment [14], 1.61%; in experiment [15], 2.38%; in experiment [16], 0.21%; in experiment [17] it was 2.9%; in experiment [18], 0.38%. The inhibition in experiment [19] was 1.96%; in experiment [20], 0.87%.

`COc1cc(Nc2nccc(Nc3ccc4c(C)n[nH]c4c3)n2)cc(OC)c1OC`: the inhibition was 9.2% in experiment [1]; 0.39% in experiment [2]; -0.68% in experiment [3]; 0.71% in experiment [4]; 3.05% in [5]; 0.73% in experiment [6]. Moreover, the inhibition in experiment [7] is 3.22%; in [8], 2.32%; in [9] it was 6.07%; in experiment [10] it was 1.75%; in [11], 4.99%; in experiment [12], 2.86%. Besides, the inhibition in [13] was determined as 3.18%; in [14] it was 1.21%; in experiment [15], 2.36%; in [16], 1.52%; in [17], 3.31%; in experiment [18] it was 1.62%. Besides, the figures for the inhibition in experiment [19] and in experiment [20] were 2.36% and 0.25%, respectively.

Take `CCOc1ccc2c(-c3ccnc(Nc4cccc(C(F)(F)F)c4)n3)cnn2n1`: the inhibition in experiment [1] turned out to be 3.07%; in [2], 1.18%; in experiment [3], 1.86%; in [4], 0.34%; in experiment [5], 6.63%; in experiment [6], 1.78%. Besides, the inhibition in experiment [7] turned out to be 8.89%; in experiment [8], 3.35%; in experiment [9], 14.1%; in [10] it was 2.12%; in [11], 1.6%; in experiment [12], 1.35%. Also, the inhibition was 2.43% in experiment [13]; 0.66% in [14]; 3.67% in experiment [15]; -0.78% in experiment [16]; 1.85% in experiment [17]; 24.2% in experiment [18]. The inhibition in experiment [19] was 94.3%; in experiment [20], 0.68%.

For `COc1cccc(-n2ncc3c(N/N=C/c4ccc(F)cc4)ncnc32)c1`, the inhibition was determined as 4.65% in experiment [1]; 3.39% in experiment [2]; 3.4% in [3]; 9.55% in experiment [4]; 35.5% in [5]; 10.1% in experiment [6]. Also, the inhibition was found to be 48.5% in experiment [7]; 5.86% in [8]; 15.5% in [9]; 3.62% in [10]; 4.95% in experiment [11]; 6.67% in [12]. The inhibition in [13] was determined as 17.3%; in experiment [14], 9.38%; in experiment [15] it was 32.8%; in [16], 7.13%; in experiment [17], 16.8%; in experiment [18], 2.52%. Moreover, the inhibition in [19] came to 4.42%; in experiment [20], 3.03%.

On to `Cc1cccc2c1NC(=O)/C2=N\Nc1ccc(S(N)(=O)=O)cc1`, for which the inhibition in experiment [1] is 2.46%; in experiment [2] it was 0.83%; in experiment [3], 1.98%; in [4], 0.2%; in [5], 2.23%; in experiment [6], 1.45%. Besides, the inhibition came out at 3.8% in experiment [7]; 2.45% in experiment [8]; 3.99% in [9]; 2.34% in [10]; 2.03% in experiment [11]; 3.28% in experiment [12]. Besides, the inhibition in [13] came to 5.14%; in experiment [14] it was 0.68%; in experiment [15], 2.95%; in experiment [16], 5.03%; in experiment [17], 10.7%; in experiment [18] it was 1.48%. Also, the values for the inhibition in [19] and in experiment [20] were 2.98% and 1.44%, respectively.

Turning to `Nc1nc(-c2ccc(F)cc2)c(-c2ccc3ncccc3n2)s1`, the inhibition in [1] is 8.8%; in experiment [2], 4.7%; in experiment [3] it was 16.9%; in experiment [4], 3.94%; in experiment [5] it was 8.07%; in [6] it was 3.61%. For the same compound, the inhibition in [7] worked out at 0.25%; in experiment [8] it was 6.09%; in [9], 10.7%; in experiment [10] it was 3.73%; in experiment [11], 1.75%; in experiment [12], 6.95%. Also, the inhibition amounted to 9.34% in experiment [13]; 4.02% in experiment [14]; 7.28% in experiment [15]; 4.34% in experiment [16]; 7.53% in experiment [17]; 2.98% in experiment [18]. The figures for the inhibition in experiment [19] and in experiment [20] were 8.8% and 3.31%, respectively.

`CCc1nn2ncccc2c1-c1ccnc(NC2CC2)n1`: the inhibition in experiment [1] turned out to be 2.18%; in [2], 1.24%; in experiment [3], 0.68%; in [4], 2.52%; in experiment [5], 6.8%; in experiment [6], 3.24%. Moreover, the inhibition was 10.4% in [7]; 2.25% in experiment [8]; 9.7% in experiment [9]; -0.69% in experiment [10]; 2.56% in experiment [11]; 5.47% in experiment [12]. Also, the inhibition in experiment [13] worked out at 17.6%; in experiment [14], 0.79%; in [15], 6.84%; in experiment [16], 0.16%; in [17], 10.1%; in experiment [18], 0.1%. In addition, the inhibition worked out at 3.21% in [19] and 0.31% in [20].
